Source: PubChem (National Center for Advancing Translational Sciences (NCATS))
HepG2 tox = counter-screen for TGF-b inhibitors: cytotoxicity in HepG2 cells | HepG2 CAGA-GFP viability, ATP luminescence, 18 h | Potency, µM (highest dose often 46.1 µM), inactives show at the highest dose activity change, negative = cytotoxicity, usual class: cytotoxic | 410,000 tested, 0.76% active | AID 588856
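HepG2 CAGA-GFP cells (1000/well, DMEM with 1% FBS) received compound, then TGF-beta at 500 pg/mL final, and were incubated 18 hours at 37 degrees C. Viability was read by CellTiter-Glo luminescence. Media-only wells were set as complete cell-killing and DMSO as no toxicity.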
HT1080 IDH1KD tx = toxicity to HT-1080 IDH1 knockdown cells (counter line); HT-1080 IDH1 knockdown viability, ATP luminescence, 48 h; Potency, µM (highest dose often 46.1 µM), inactives show at the highest dose activity, negative = toxicity, hits mostly cytotoxic; 360,000 tested, 2% active;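 note: 0% = DMSO wells and -100% = cell-free medium wells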
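Using the IDH1-knockdown HT-1080 line run in the same batch and compound series as the NT line, viability after 48 h at 37 °C was determined by CellTiter-Glo luminescence and expressed as % activity.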
DT40 TDP1 CPT = growth inhibition of DT40 Tdp1-/-;hTDP1 cells with camptothecin (screen for TDP1 inhibitors) | chicken DT40 Tdp1-/-;hTDP1 cells + 20 nM CPT, ATP luminescence, 48 h | Potency, µM (top dose mostly 46.2 µM), for the others: at the highest dose activity change, negative = growth inhibition, hits mostly inhibitors | 420,000 tested, 12% active; note: % is set by controls: 0 for no effect and ±100 for the full control effect; nearly all actives have a fitted effect of over 55% in size
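Chicken DT40 Tdp1-/- cells complemented with human TDP1, 400 cells/well, exposed to compounds plus 20 nM camptothecin for at least 48 h at 37 C; viability read as ATP content by CellTiter-Glo luminescence.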
HT1080NT lethal = kills 2HG-producing HT-1080-NT fibrosarcoma cells; AID 686970; 360,000 tested, 1.6% active; Potency, µM (titrated, usually from 46.1 µM), for the others: top-dose activity, negative = less viability, most hits filed as cytotoxic; HT-1080-NT fibrosarcoma viability, CellTiter-Glo ATP luminescence, 48 h;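 note: NT is the 2HG producing partner of a matched IDH1 knockdown line; 0% = DMSO-treated cells and -100% = media-only wells without cells; nearly all actives have a fitted effect of over 55% in size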
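Toxicity toward the 2HG-producing NT line was scored as %Activity, normalised to DMSO and no-cell wells, from CellTiter-Glo luminescence after 48 hours' treatment.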
TGFb SMAD3 inh = blocks TGF-b signaling; 410,000 tested, 1.2% active; HepG2 CAGA-GFP TGF-b/SMAD3 reporter, GFP fluorescence, 18 h; TGF-beta stimulated, 500 pg/mL final; Potency, µM (highest dose often 46.1 µM), without a hit: top-dose activity, negative = inhibition, actives largely listed as inhibitors; note: % is set by controls: 0 for no effect and ±100 for the full control effect; nearly all actives have a fitted effect of over 65% in size
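Inhibition was scored as loss of TGF-beta-induced (500 pg/mL final, 18 hours, 37 degrees C) GFP in HEPG2 cells carrying a CAGA-GFP reporter, in DMEM with 1% FBS. Well GFP was summed per cell; Activity was normalised to unstimulated and stimulated DMSO wells, then concentration-response fitting.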
TDP1 cell noCPT = qHTS for Inhibitors of human tyrosyl-DNA phosphodiesterase 1 (TDP1): qHTS in cells in absence of CPT | DT40 Tdp1-/- hTDP1 cells, no CPT, ATP luminescence, 48 h | Potency, µM (highest dose often 46.2 µM), inactives show at the top dose activity change, negative = growth inhibition, actives largely listed as inhibitors | 420,000 tested, 15% active | AID 686978, 2013; note: % is set by controls: 0 for no effect and ±100 for the full control effect; nearly all actives have a fitted effect of over 55% in size
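Compound effects on proliferation are scored in DT40 Tdp1-/-;hTDP1 cells in the absence of CPT. ATP levels (CellTiter-Glo luminescence) are recorded after a ≥48 hr, 37 °C incubation.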
Active calls of the source: *; ? = inconclusive; . = no result shown. Sampled rows, rich in hits. Any-hit rate of the full collection: about 17%. Calls come from the whole dose curve; as a rule, active = well fitted curve in the direction sought with a large enough effect; inconclusive = small, poorly fitted or top-dose-only effect, or another doubt; inactive = no such curve, though single readings can be large; an effect the other way counts as inactive or inconclusive. Potency is the fitted concentration of half-maximal effect.

SMILES	HepG2 tox	HT1080 IDH1KD tx	DT40 TDP1 CPT	HT1080NT lethal	TGFb SMAD3 inh	TDP1 cell noCPT
CCN1C(=O)[C@H]2[C@H]3CN=C(SCc4ccc(Cl)cc4)N3[C@@](Cc3ccccc3)(C(=O)OC)[C@H]2C1=O	-25.9%	?	?	?	?	11.6µM*
COc1cc(-c2coc3c(C(=O)Nc4ccc(C(C)C)cc4)cccc23)ccc1O	-60.7%	20.6µM*	?	?	?	20.6µM*
CCCS(=O)(=O)NC(=O)C1(C)CCN(C(=O)c2ccc(SC(F)(F)F)cc2)C1 (configuration not stated)	-7.3%	2.2%	1.5%	23.3%	27.8%	-3.2%
CN1CCN(C(=O)c2cc(COc3c(F)cccc3F)on2)CC1c1ccccc1 (configuration not stated)	-19.8%	-1.7%	-18.8%	-17.9%	-4.9%	?
C=Cc1ccc(CSc2nc(-c3ccc(Cl)cc3)nc3c2Cc2c(CO)cnc(C)c2O3)cc1	-0.7%	.	8.2µM*	.	2.1%	23.1µM*
COc1ccccc1NC(=O)c1ccccc1NS(C)(=O)=O	2.8%	17.3%	?	8.0%	21.5%	14.6µM*
O=C(c1ccc2c(c1)N(Cc1ccc(Cl)cc1)C(=O)c1ccccc1S2(=O)=O)N1CCCC1	-16.5%	.	20.6µM*	.	?	25.9µM*
CNC(=O)c1c(NC(=O)c2ccc(S(=O)(=O)N3CCCCC3)cc2)sc2c1CCN(C(C)C)C2	-20.8%	-24.5%	?	-23.1%	-18.9%	?
CC(=O)N1CC(=O)N=C1SCC(=O)Nc1nc(-c2ccccc2)c(-c2ccccc2)s1	5.7%	?	18.4µM*	?	-4.8%	13µM*
Oc1c(C(c2ccc(Cl)cc2)N2CCOCC2)sc2nc(-c3ccco3)nn12 (configuration not stated)	-37.9%	.	-8.0%	.	-29.4%	-17.7%
CC(C)Sc1nc2c(cnn2-c2ccc(Cl)cc2)c(=O)[nH]1	-1.6%	8.1%	-23.7%	6.1%	7.3%	-16.5%
CCOCc1cc(CN2CCN(c3ccccc3OC)CC2)c(O)c2ncccc12	1.58µM*	.	5.17µM*	.	.	5.17µM*
COC(=O)c1cc(CN2CCN(c3ccccc3)CC2)ccc1O	5.2%	13.2%	3.3%	7.4%	19.2%	-7.5%
O=C(O)/C=C/c1ccc([N+](=O)[O-])o1	15.0%	-0.7%	-1.5%	0.8%	7.1%	-28.4%
C=CCSc1nnc(NC(=O)C23CC4CC(CC(NC(C)=O)(C4)C2)C3)s1	-12.5%	13.2%	0.5%	20.4%	-5.5%	1.4%
Cc1c(Cl)cccc1NC(=O)CSc1nnnn1C	-1.4%	3.7%	6.0%	2.2%	0.3%	?
CCOc1c2c(c(-c3ccc4c(c3)OCO4)c3cc(OC)c(OC)cc13)C(=O)OC2	-40.1%	.	0.891µM*	.	?	0.562µM*
CCc1cc2c(Sc3nc4ccccc4s3)ncnc2s1	-18.3%	?	5.17µM*	5.17µM*	0.0%	9.2µM*
Cc1cccc(N(C)C(=O)Cn2cnc3nc4c(cc3c2=O)CCCC4)c1	-4.5%	.	-22.7%	.	-16.6%	-20.0%
CCN(CC)CCC12CC(C)OC1=Nc1ccccc1NC2=O (configuration not stated)	2.7%	3.2%	-11.4%	24.0%	0.8%	-4.2%
COc1ccc2cnn(CCOc3cc(C)ccc3C(C)C)c(=O)c2c1OC	-9.6%	-17.4%	16.4µM*	-5.3%	?	16.4µM*
C[C@H](O)[C@@H]1C(=O)N2CCc3c([nH]c4ccccc34)[C@@H]2C[C@@H]1N(C)Cc1ccc2c(c1)OCO2	-25.1%	-12.1%	?	-18.2%	2.7%	16.4µM*
